Reference: PubChem BioAssay (EPA / NIEHS)
Values joined by “and” are separate entries in the source; they are usually repeats but may differ in a detail not shown here. Equal entries are not always repeated. Records with an inconclusive call do not appear. More than one record can exist for a structure, and the calls need not agree. Active and inactive are the calls of the source. How the source made its calls, unless noted: active means hit-call score of the fitted dose curve at least 0.9, where 1 is the maximum; inactive means score below 0.9.

Key:
[1] = biological target: Glucocorticoid receptor (Homo sapiens) (UniProt P04150); experiment: ATG_GR_TRANS: Attagene TRANS-FACTORIAL HepG2 Assay for human Glucocorticoid Receptor (GR) (AID 2282978; active means hit-call score of the fitted dose curve at least 0.9, where 1 is the maximum;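 further: activators score as hits since higher reporter transcript over DMSO is fitted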); details: HepG2 Attagene TRANS GR reporter, mRNA transcription
Sequence of Glucocorticoid receptor (Homo sapiens) (P04150 whole entry, looked up, the tested form may be a part): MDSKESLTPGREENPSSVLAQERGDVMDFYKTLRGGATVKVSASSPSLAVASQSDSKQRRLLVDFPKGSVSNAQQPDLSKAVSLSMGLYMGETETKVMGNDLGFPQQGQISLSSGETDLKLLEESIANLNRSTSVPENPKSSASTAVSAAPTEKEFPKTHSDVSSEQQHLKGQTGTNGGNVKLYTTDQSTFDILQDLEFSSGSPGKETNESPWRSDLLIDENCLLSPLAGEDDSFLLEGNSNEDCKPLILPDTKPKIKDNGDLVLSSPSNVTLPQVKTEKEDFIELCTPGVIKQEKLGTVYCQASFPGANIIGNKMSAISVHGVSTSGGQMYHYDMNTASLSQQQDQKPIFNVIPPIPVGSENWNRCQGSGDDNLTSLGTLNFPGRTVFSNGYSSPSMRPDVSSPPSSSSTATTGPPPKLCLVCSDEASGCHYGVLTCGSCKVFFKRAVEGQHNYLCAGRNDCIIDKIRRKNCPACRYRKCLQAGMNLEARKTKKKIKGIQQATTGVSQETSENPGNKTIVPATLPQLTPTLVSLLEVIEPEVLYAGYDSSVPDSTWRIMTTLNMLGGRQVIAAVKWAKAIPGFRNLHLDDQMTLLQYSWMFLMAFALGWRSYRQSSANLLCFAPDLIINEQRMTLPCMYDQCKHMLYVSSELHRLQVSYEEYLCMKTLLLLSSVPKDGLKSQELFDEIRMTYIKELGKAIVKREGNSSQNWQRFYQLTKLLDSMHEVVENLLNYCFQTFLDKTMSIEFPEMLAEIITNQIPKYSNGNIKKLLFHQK
In short: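 Measurement of GAL4-UAS-driven reporter mRNA in human HepG2 liver cells 24 h post-dosing, using RT-PCR with fluorescent labelling and capillary electrophoresis; the transfected constructs report exogenous NR-GAL4 chimera activity, fitted upward against DMSO.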

[2] = biological target: Oxysterols receptor LXR-beta (Homo sapiens) (UniProt P55055); experiment: ATG_LXRb_TRANS: Attagene TRANS-FACTORIAL HepG2 Assay for human Liver X Receptor beta (LXRb) (AID 2282981; active means hit-call score of the fitted dose curve at least 0.9, where 1 is the maximum); details: HepG2 Attagene TRANS GAL4-LXRb reporter, mRNA
Sequence of Oxysterols receptor LXR-beta (Homo sapiens) (P55055 whole entry, looked up, the tested form may be a part): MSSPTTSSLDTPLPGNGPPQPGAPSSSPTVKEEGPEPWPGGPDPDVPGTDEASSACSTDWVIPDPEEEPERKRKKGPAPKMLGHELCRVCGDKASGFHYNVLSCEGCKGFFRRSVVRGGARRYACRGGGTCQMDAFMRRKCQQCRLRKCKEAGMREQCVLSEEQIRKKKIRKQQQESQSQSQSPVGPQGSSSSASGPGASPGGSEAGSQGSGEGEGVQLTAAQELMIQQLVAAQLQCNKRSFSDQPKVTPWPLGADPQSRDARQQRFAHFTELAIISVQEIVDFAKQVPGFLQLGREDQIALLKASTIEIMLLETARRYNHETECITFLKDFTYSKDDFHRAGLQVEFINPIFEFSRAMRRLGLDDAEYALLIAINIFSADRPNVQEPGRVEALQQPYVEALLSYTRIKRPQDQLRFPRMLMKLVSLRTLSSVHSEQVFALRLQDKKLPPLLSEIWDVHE
In short: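 In this TRANS format, exogenous chimeric NR-Gal4 protein activity, not endogenous factors, drives reporter expression in transfected human HepG2 cells. Exposure lasted 24 h; reporter mRNA was read by fluorescent capillary electrophoresis.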

[3] = biological target: Hepatocyte nuclear factor 4-alpha (Homo sapiens) (UniProt P41235); experiment: ATG_HNF4a_TRANS: Attagene TRANS-FACTORIAL HepG2 Assay for human Hepatocyte Nuclear Factor 4 alpha (HNF4a) (AID 2282982; active means hit-call score of the fitted dose curve at least 0.9, where 1 is the maximum); details: HepG2 HNF4a transactivation reporter, mRNA readout
Sequence of Hepatocyte nuclear factor 4-alpha (Homo sapiens) (P41235 whole entry, looked up, the tested form may be a part): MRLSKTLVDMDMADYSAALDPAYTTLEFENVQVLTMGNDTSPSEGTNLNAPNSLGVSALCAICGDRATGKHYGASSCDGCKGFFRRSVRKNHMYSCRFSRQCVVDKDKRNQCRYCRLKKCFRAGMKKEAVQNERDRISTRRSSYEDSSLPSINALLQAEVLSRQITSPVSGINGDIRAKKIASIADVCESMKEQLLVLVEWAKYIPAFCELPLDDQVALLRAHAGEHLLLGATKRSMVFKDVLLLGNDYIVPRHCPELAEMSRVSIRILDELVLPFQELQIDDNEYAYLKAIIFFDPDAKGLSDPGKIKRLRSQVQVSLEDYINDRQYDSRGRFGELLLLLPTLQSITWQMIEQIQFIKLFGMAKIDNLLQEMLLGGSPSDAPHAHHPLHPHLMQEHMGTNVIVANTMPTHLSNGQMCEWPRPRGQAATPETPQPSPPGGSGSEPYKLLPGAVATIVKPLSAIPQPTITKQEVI
In short: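 Cells used were human HepG2, transiently carrying GAL4-UAS reporter units read out against exogenous NR-GAL4 chimeras. Reporter transcript levels after 24 h dosing were quantified by fluorescent RT-PCR and capillary electrophoresis.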

[4] = ATG_M_06_TRANS: Attagene TRANS-FACTORIAL HepG2 Assay for M06 Transcription Factor (Internal Marker) (AID 2282983; active means hit-call score of the fitted dose curve at least 0.9, where 1 is the maximum); details: HepG2 Attagene TRANS M06 internal marker reporter
In short: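 Measured by capillary electrophoresis of fluorescently labelled RT-PCR products, this endpoint reflects reporter mRNA in HepG2 cells harbouring exogenous NR-GAL4 reporter constructs after 24 h exposure, with DMSO as baseline.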

[5] = ATG_M_32_TRANS: Attagene TRANS-FACTORIAL HepG2 Assay for M32 Transcription Factor (Internal Marker) (AID 2282984; active means hit-call score of the fitted dose curve at least 0.9, where 1 is the maximum;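 further: transcript level of a background control reporter unit measured by RT-PCR and capillary electrophoresis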); details: HepG2 Attagene TRANS M32 internal marker reporter
In short: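 Human hepatoma HepG2, transient MRTU transfection, 24 h treatment. RNA → RT-PCR → fluorescent primer extension → HpaI digest (2 h, 37 C) → CE. Positive-direction fit vs DMSO.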

[6] = biological target: Nuclear receptor subfamily 4 group A member 2 (Homo sapiens) (UniProt P43354); experiment: ATG_NURR1_TRANS: Attagene TRANS-FACTORIAL HepG2 Assay for human Nuclear Receptor Related Protein 1 (NURR1) (AID 2282985; active means hit-call score of the fitted dose curve at least 0.9, where 1 is the maximum); details: HepG2 Attagene TRANS reporter, mRNA readout
Sequence of Nuclear receptor subfamily 4 group A member 2 (Homo sapiens) (P43354 whole entry, looked up): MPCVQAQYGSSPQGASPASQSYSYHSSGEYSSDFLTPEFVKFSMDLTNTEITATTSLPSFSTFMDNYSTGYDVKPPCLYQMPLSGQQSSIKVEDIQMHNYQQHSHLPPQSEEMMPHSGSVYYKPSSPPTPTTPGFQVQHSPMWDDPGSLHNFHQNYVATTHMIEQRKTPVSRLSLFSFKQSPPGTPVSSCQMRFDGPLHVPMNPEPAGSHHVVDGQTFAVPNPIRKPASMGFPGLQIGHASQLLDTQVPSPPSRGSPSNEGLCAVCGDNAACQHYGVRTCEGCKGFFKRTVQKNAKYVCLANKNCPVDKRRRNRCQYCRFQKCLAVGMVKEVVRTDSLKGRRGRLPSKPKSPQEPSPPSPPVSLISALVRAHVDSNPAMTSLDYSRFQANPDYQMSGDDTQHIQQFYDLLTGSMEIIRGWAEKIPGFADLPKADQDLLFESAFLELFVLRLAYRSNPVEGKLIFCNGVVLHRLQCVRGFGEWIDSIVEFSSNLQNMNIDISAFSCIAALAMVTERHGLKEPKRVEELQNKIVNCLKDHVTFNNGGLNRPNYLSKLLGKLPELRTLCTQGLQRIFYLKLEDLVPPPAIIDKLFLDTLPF
In short: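 After 24 h chemical dosing, total RNA from transiently transfected HepG2 cells was reverse-transcribed and reporter cDNA PCR-amplified, FAM-labelled and analysed by capillary electrophoresis. Activity fitted in positive direction, DMSO as negative control.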

[7] = biological target: Transcriptional activator Myb (Homo sapiens) (UniProt P10242); experiment: ATG_Myb_CIS: Attagene CIS-FACTORIAL HepG2 Assay for human Myeloblastosis (Myb) Proto-Oncogene Transcription Factor (AID 2282986); details: HepG2 Attagene CIS-FACTORIAL Myb reporter transcription; actives raise or lower the signal
Sequence of Transcriptional activator Myb (Homo sapiens) (P10242 whole entry, looked up): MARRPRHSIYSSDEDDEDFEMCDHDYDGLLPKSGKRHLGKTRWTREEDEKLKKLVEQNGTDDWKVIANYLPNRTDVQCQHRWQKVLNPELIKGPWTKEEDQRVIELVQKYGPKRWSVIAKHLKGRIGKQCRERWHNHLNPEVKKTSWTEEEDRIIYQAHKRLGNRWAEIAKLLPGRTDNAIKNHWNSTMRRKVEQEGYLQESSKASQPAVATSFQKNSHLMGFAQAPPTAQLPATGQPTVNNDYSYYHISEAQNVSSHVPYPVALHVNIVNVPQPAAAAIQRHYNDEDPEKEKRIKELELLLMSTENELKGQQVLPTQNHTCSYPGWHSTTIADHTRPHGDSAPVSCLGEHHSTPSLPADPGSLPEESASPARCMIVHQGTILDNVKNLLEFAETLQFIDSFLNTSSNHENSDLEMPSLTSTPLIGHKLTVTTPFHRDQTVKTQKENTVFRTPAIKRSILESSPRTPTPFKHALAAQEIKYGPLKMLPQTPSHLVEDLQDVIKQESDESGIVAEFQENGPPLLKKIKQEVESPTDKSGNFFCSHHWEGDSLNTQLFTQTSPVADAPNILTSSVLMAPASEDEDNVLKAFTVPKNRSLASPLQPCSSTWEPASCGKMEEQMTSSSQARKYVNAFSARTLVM
In short: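 Fluorescence signals from capillary electrophoresis of RT-PCR-amplified reporter cDNA give the read-out. Cells: HepG2 transfected with multiple cis-regulated reporter units. Exposure lasts 24 hours; DMSO defines baseline for gain or loss of signal.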

[8] = biological target: Nuclear respiratory factor 1 (Homo sapiens) (UniProt Q16656); experiment: ATG_NRF1_CIS: Attagene CIS-FACTORIAL HepG2 Assay for human Nuclear Respiratory Factor 1 (NRF1) Orphan Gene (AID 2282987); details: HepG2 NRF1 cis-element reporter, Attagene multiplex; actives raise or lower the signal
Sequence of Nuclear respiratory factor 1 (Homo sapiens) (Q16656 whole entry, looked up): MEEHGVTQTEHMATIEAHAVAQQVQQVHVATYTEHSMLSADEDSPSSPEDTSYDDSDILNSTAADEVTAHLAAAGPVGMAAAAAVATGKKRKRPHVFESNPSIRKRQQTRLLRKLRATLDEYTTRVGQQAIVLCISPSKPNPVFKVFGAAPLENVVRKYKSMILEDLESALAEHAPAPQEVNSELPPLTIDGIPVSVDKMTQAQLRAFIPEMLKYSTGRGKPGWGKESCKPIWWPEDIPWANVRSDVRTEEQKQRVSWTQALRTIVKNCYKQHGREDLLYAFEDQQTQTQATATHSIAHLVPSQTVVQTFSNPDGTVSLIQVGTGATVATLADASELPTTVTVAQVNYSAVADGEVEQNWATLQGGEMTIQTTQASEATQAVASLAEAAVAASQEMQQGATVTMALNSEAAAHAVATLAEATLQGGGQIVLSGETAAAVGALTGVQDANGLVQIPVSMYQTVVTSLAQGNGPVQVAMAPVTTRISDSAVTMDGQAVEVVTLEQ
In short: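 Transcriptional reporter readout, one component of a 52-endpoint multiplexed HepG2 panel. Exposure 24 h; mRNA detected via RT-PCR and fluorescent capillary electrophoresis; fitting in both directions against DMSO.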

[9] = ATG_NFI_CIS: Attagene CIS-FACTORIAL HepG2 Assay for human Nuclear Factor I (NFI) (AID 2282989); details: HepG2 cis-regulatory reporter, NFI response element transcription; actives raise or lower the signal
In short: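 Transfected HepG2 liver cells, exposed 24 h, supplied total RNA for oligo(dT) reverse transcription and reporter-specific PCR. Labelled, HpaI-cut fragments were sized by capillary electrophoresis; DMSO set the baseline for bidirectional fitting.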

[10] = biological target: Myc proto-oncogene protein (Homo sapiens) (UniProt P01106); experiment: ATG_Myc_CIS: Attagene CIS-FACTORIAL HepG2 Assay for human Myelocytomatosis (Myc) Proto-Oncogene Transcription Factor (AID 2282990); details: HepG2, Attagene cis-reporter transcription factor activity; actives raise or lower the signal
Sequence of Myc proto-oncogene protein (Homo sapiens) (P01106 whole entry, looked up): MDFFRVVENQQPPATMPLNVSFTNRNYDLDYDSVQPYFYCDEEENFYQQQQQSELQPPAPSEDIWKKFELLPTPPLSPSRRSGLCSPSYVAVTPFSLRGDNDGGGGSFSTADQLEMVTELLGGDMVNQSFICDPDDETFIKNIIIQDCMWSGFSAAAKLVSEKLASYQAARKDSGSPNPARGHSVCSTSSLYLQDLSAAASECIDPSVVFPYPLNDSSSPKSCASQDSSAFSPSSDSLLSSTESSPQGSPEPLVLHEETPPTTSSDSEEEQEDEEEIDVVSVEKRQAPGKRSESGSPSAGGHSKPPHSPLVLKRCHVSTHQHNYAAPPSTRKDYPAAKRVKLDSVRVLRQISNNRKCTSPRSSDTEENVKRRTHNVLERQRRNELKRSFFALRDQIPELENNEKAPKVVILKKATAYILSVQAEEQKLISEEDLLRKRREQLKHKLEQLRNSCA
In short: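 DMSO-normalised, bidirectionally fitted reporter mRNA signal. HepG2 cells transfected with cis reporter constructs, treated 24 h; transcripts detected by RT-PCR, 6-FAM primer extension and CE.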

[11] = ATG_NF_kB_CIS: Attagene CIS-FACTORIAL HepG2 Assay for human Nuclear Factor Kappa B (NF-kB) (AID 2282991); details: HepG2 Attagene cis-factorial NF-kB reporter mRNA; actives raise or lower the signal
In short: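 HepG2, transient multi-reporter transfection, cis promoter elements (endogenous TFs). 24 h exposure. Total RNA → RT → PCR → 6-FAM label → HpaI → CE. Gain/loss vs DMSO.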

[12] = ATG_NRF2_ARE_CIS: Attagene CIS-FACTORIAL HepG2 Assay for human Nuclear Factor Erythroid 2 Related Factor 2 (NFR2) response to Antioxidant Response Elements (ARE) (AID 2282992); details: HepG2 Attagene ARE/NRF2 reporter, transcription factor activity; actives raise or lower the signal;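 on AC50: reporter mRNA level measured by RT-PCR and capillary electrophoresis fluorescence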
In short: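 HepG2 cells transiently transfected with multiplexed cis-regulated reporter transcription units measure endogenous transcription factor activity. Reporter mRNA at 24 h is quantified by RT-PCR, fluorescent labelling and capillary electrophoresis, with bidirectional fitting relative to DMSO.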

[13] = biological target: Cellular tumor antigen p53 (Homo sapiens) (UniProt P04637); experiment: ATG_p53_CIS: Attagene CIS-FACTORIAL HepG2 Assay for human p53 Transcription Factor (AID 2282994); details: HepG2 p53 cis-element reporter, Attagene mRNA; actives raise or lower the signal
Sequence of Cellular tumor antigen p53 (Homo sapiens) (P04637 whole entry, looked up): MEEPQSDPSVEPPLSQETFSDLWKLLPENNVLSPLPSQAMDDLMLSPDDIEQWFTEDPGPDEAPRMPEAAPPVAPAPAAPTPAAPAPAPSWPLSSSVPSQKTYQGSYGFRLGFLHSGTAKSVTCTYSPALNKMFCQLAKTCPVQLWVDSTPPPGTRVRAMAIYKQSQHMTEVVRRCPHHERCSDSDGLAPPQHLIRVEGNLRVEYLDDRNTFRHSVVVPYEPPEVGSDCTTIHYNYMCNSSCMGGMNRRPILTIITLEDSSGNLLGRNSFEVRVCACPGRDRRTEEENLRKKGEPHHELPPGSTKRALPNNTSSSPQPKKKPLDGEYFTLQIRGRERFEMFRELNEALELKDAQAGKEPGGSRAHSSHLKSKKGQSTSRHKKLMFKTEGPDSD
In short: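 HepG2 cells transiently transfected with multiplexed cis-regulated reporter transcription units read endogenous TF activity. After 24 h compound exposure, reporter mRNA was quantified by RT-PCR, fluorescent labelling, HpaI digestion and capillary electrophoresis; bidirectional fits versus DMSO baseline.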

[14] = ATG_Oct_MLP_CIS: Attagene CIS-FACTORIAL HepG2 Assay for human Octamer-Binding Transcription Factor (Oct) (AID 2282993); details: HepG2 Attagene cis-factorial Oct reporter, mRNA; actives raise or lower the signal
In short: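 Using HepG2 cells bearing transfected cis-reporter constructs, mRNA induction was read after 24 h by fluorescent RT-PCR and capillary electrophoresis, with DMSO defining baseline for gain- or loss-of-signal fits.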

[15] = BSK_3C_TissueFactor: BioMAP Diversity Plus: 3C Assay for Tissue Factor Biomarker Activity (AID 2282997); details: BioMAP 3C HUVEC, tissue factor biomarker readout; actives raise or lower the signal
In short: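 Values derive from bidirectional curve fitting against DMSO of Tissue Factor ELISA signals, taken 24 h after dosing primary human umbilical vein endothelial cells.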

[16] = BSK_3C_uPAR: BioMAP Diversity Plus: 3C Assay for Urokinase-type plasminogen activator receptor (uPAR) Biomarker Activity (AID 2282998); details: BioMAP 3C HUVEC, uPAR biomarker ELISA; actives raise or lower the signal
In short: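 In this endothelial cell-based assay, human umbilical vein primary cells were treated with chemicals and harvested at 24 h. uPAR was quantified using ELISA, with gains or losses fitted relative to DMSO controls.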

[17] = BSK_3C_VCAM1: BioMAP Diversity Plus: 3C Assay for Vascular cell adhesion molecule 1 (VCAM1) Biomarker Activity (AID 2282999); details: BioMAP 3C HUVEC, VCAM1 ELISA, cytokine-stimulated; actives raise or lower the signal
In short: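 Human umbilical vein endothelial cells were dosed with compound for 24 h, after which cell-surface VCAM-1 was quantified by ELISA. Bidirectional curve fitting used DMSO as negative control and activity baseline.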

[18] = biological target: Oxysterols receptor LXR-alpha (Homo sapiens) (UniProt Q13133); experiment: ATG_LXRa_TRANS: Attagene TRANS-FACTORIAL HepG2 Assay for human Liver X Receptor alpha (LXRa) (AID 2282980; active means hit-call score of the fitted dose curve at least 0.9, where 1 is the maximum); details: HepG2 Attagene TRANS reporter, LXRa transactivation
In short: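 Transient HepG2 transfectants, 24 h dosing, RT-PCR/CE mRNA reporter quantitation; gain-of-signal vs DMSO.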

[19] = biological target: Bile acid receptor (Homo sapiens) (UniProt Q96RI1); experiment: ATG_FXR_TRANS: Attagene TRANS-FACTORIAL HepG2 Assay for Farnesoid X Receptor (FXR) (AID 2282979; active means hit-call score of the fitted dose curve at least 0.9, where 1 is the maximum;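 further: hits raise reporter mRNA above DMSO so AC50 marks FXR activation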); details: HepG2 Attagene TRANS FXR-GAL4 reporter transcription
Sequence of Bile acid receptor (Homo sapiens) (Q96RI1 whole entry, looked up, the tested form may be a part): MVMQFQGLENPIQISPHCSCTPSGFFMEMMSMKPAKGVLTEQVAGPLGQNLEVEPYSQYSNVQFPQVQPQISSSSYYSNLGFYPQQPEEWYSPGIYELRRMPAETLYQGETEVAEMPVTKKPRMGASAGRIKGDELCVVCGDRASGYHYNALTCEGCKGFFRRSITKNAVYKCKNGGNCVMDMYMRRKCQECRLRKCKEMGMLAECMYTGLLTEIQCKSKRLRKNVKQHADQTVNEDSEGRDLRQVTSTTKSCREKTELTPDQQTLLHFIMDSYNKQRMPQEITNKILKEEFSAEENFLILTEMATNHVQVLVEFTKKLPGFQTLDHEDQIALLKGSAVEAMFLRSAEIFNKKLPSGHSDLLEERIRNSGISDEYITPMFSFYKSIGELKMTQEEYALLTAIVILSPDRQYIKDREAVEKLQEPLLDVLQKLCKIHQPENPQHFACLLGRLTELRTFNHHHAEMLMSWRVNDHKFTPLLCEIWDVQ
In short: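 Chimeric FXR-GAL4 activity in transiently transfected human HepG2 liver cells is scored as induction of reporter mRNA after 24 h of dosing. Detection uses RT-PCR with fluorescent labelling and capillary electrophoresis, with DMSO serving as baseline.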

Measured: AC50

CC/C=C\C#N
not listed: [14] | [15] | [16] | [17] | [18] | [19]
inactive: all other assays above

C#C[C@]1(O)CC[C@H]2[C@@H]3CCc4cc(O)ccc4[C@H]3CC[C@@]21C
active: [7] 156 µM and 172 µM | [8] 152 µM and 138 µM | [9] 26.4 µM and 72.3 µM and 48.5 µM | [10] 146 µM and 61.6 µM | [11] 162 µM | [12] 187 µM | [14] 27.1 µM [middle of 4 runs] | [13] 30 µM [middle of 4 runs] | [15] 5.38 µM | [16] 6.34 µM
inactive: [1] | [2] | [3] | [4] | [5] | [6] | [7] | [8] | [9] | [10] | [11] | [12] | [14] | [13] | [17]

CC(=O)c1ccc(C)cc1
not listed: [6] | [13] | [18] | [19]
inactive: all other assays above

CC(C)(CO)CO
not listed: [2] | [5] | [6] | [8] | [11] | [19]
inactive: all other assays above

CC(C)(O)C(=O)c1ccc(OCCO)cc1
not listed: [5] | [6] | [15] | [16] | [17] | [18] | [19]
inactive: all other assays above

CCCO[Si](OCCC)(OCCC)OCCC
not listed: [2] | [3] | [4] | [11] | [16] | [18] | [19]
inactive: all other assays above

CCOC(=O)C(=O)OCC
inactive: [1] | [3] | [7] | [8] | [9] | [10] | [11] | [12] | [14] | [13]

CC(O)COCC(C)O (stereo unspecified)
not listed: [1] | [3] | [4] | [6] | [15] | [16] | [17] | [18]
inactive: all other assays above

C=CC(O)CCCCC (stereo unspecified)
active: [12] 38 µM | [14] 45.6 µM
inactive: [19] | [3] | [4] | [7] | [8] | [9] | [10] | [13]
